The campaign covered roughly 31,000 sequences. About 1,400 (4.5%) were called active. The entries come from a sample that favours actives as a whole. Values without a mark were called inactive.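 How the source made its calls: active means median seed-adjusted z-score above 1 or below -1; inactive means the rest.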

This is an account of results in PubChem BioAssay AID1347426 (Functional Genomics Laboratory (NCATS/FGL), 2020).

The nature of the experiment: Novel Modifiers of Survival Motor Neuron (SMN) Protein: Gene Identification via Genome-wide siRNA Screen.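 Further: luminescence tracks full-length SMN protein made from the SMN2 reporter.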 The following applies: HEK293T SMN2-luciferase reporter, siRNA knockdown, 72 h; actives lie on both sides. The method in brief: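 Luciferase signal, proportional to full-length SMN made from an SMN2 cDNA reporter in stable HEK293T cells, was read 72 h after siRNA reverse transfection. Values were expressed as MAD scores after non-targeting-control normalization and log10 conversion; seed analysis flagged off-targets.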
In the case of GCACGUAAGCUGAACACUATT against PRC1, the median seed-adjusted z-score was -0.0195.
Take AGCGCAUGAUUGACAGUGATT against CACNG1: the median seed-adjusted z-score is -0.452.
As to ACUUCUACACGUUUCCAAATT against THAP11, the median seed-adjusted z-score was -1.36 (active).
The figure for CGAUGUCAGCAUUUCCGUUTT against EPRS is -0.391.
The figure for AGAUCGACCAGAACGUGGATT against APOA4 is 0.195; for CCAAGAAACUGCGAGACAATT against CNGA2 it is -0.0447; for CUUUCGGUUUGAAGAAUAATT against ZC3H15 it is 0.191.
The figure for GGACUCCCAUCAGUUCCUATT against MFSD4 is -1.89 (active).
For CAAGUCCCAUUGAUCCUGATT against HLF, the median seed-adjusted z-score is 0.0548.
Take GCACGUACUUGAUUCAGCATT against ZNF34: the median seed-adjusted z-score was 0.0391.
To AGACGACGGCGAUGAGGAATT against RALY belongs 0; to GAGGCUCAAUGUUACACCATT against ACAT1, -0.848.
The figure for GUCCCGAUCUGUGCUCUGATT against DUSP2 is 0.576.
To CCAGUGAUGUAAGUUCUUATT against GCG belongs -1.18 (active).
Consider ACGGCAAGGUGUUCGAUGUTT against PGRMC1, for which the median seed-adjusted z-score was 0.124.
The figure for CUGUUUACAUGACCUAUUUTT against MAFG is 0.
To GCUACGAAAUGCUUGCUCATT against GALT belongs 0.484.
The figure for GGCUAUAGGGUGUAUAUUUTT against CDK8 is -1.47 (active); for GGAUUUCGAUUGCAUCAUUTT against LGI1 it is -0.19; for CCUUCUCAACAUAGGAUAATT against ZNF257 it is 0.306.
For UGUGGAUCUGCUUACCAAATT against ZFAND2B, the median seed-adjusted z-score was 0.
Take GGAACUAGAUGUCAUGUAUTT against VILL: the median seed-adjusted z-score was 0.518.
Consider CAUCAGCACUAGCACCUCATT against ZNF213, for which the median seed-adjusted z-score is 1.37 (active).
As for CCCUGAACAUACCUACUGATT against BRS3, the median seed-adjusted z-score is 0.224.
For CAGCCCAAGUGUCGCCUUATT against PAX9, the median seed-adjusted z-score is -1.16 (active).
To CUACCAGGAUGUUGAUAAATT against ZNF761 belongs 0.291.
The figure for CUAUUGUAAAAGUAUGGAATT against ARL6IP2 is 0.274.
To CCACGAGAUUUCACAAACATT against PRKD3 belongs -0.906; to UACAUAUGCUGGACAGAAATT against SSU72, -1.64 (active).
With GCAUGCAGAUGUUCGGCAATT against CACNA1F, the median seed-adjusted z-score was 0.22.
